# Where “and” joins values, the source holds several entries; their conditions need not be identical. Equal values may be shown once. This is part of a sample that, as a whole, favours compounds with a hit. Of some 83,000 tested, about 20% had one in any assay.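 Single-concentration screen, 48 h exposure, 96-well plates. Endpoint: percent growth. Below 10 = active.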 The source holds several records for some structures; these can differ, active in one and inactive in another. Calls of active or inactive are those of the source.
# Key:
# Assay in all cases: NCI-60 one-dose screen, 48 h (100 = growth as untreated, 0 = no growth, -100 = all killed)
# Conditions in all cases: 10 µM unless noted
# HCT-15 colon = system: HCT-15 colon
# HT29 colon = system: HT29 colon
# SNB-75 CNS = system: SNB-75 CNS
# SNB-19 CNS = system: SNB-19 CNS
# PC-3 prostate = system: PC-3 prostate
# SK-MEL-5 melanoma = system: SK-MEL-5 melanoma
# UACC-62 melanoma = system: UACC-62 melanoma
# LOX IMVI melanoma = system: LOX IMVI melanoma
# SK-MEL-28 melanoma = system: SK-MEL-28 melanoma
# U251 CNS = system: U251 CNS
SMILES,growth (HCT-15 colon),growth (HT29 colon),growth (SNB-75 CNS),growth (SNB-19 CNS),growth (PC-3 prostate),growth (SK-MEL-5 melanoma),growth (UACC-62 melanoma),growth (LOX IMVI melanoma),growth (SK-MEL-28 melanoma),growth (U251 CNS)
Nc1nc2ncc(CNc3ccc(C(=O)N[C@@H](CCc4nn[nH]n4)C(=O)O)cc3)nc2c(=O)[nH]1,104% (inactive) and 103% (inactive),104% (inactive) and 92.3% (inactive),87.4% (inactive) and 97.4% (inactive),107% (inactive) and 95.6% (inactive),101% (inactive) and 85.3% (inactive),101% (inactive) and 96.7% (inactive),97.3% (inactive) and 94.5% (inactive),99.5% (inactive) and 98.7% (inactive),97.5% (inactive) and 110% (inactive),
O=C(O)C1C2C=CC(C2)C1C(=O)O (stereo not drawn),106% (inactive) and 101% (inactive),94.3% (inactive) and 14.4% (inactive) and 104% (inactive),102% (inactive) and 61.9% (inactive) and 89% (inactive),99.2% (inactive) and 51.6% (inactive) and 113% (inactive),93.6% (inactive) and 17.4% (inactive) and 98.1% (inactive),103% (inactive) and 23.6% (inactive) and 98.5% (inactive),,109% (inactive) and 16.9% (inactive) and 104% (inactive),105% (inactive) and 49.8% (inactive) and 109% (inactive),105% (inactive) and 19.7% (inactive) and 98.8% (inactive)
CC1=CCC2CC1C2(C)C (stereo not drawn),99.5% (inactive) and 94% (inactive),114% (inactive) and 105% (inactive),102% (inactive) and 90.3% (inactive),95.8% (inactive) and 101% (inactive),101% (inactive) and 89.5% (inactive),102% (inactive) and 87.7% (inactive),97% (inactive) and 93.6% (inactive),93.4% (inactive) and 88.6% (inactive),97.5% (inactive) and 102% (inactive),97.4% (inactive) and 92% (inactive)
CC(C)Oc1ccc2cc(-c3nn(CC4CCNCC4)c4ncnc(N)c34)ccc2c1,61.9% (inactive) and -7.35% (active),37.9% (inactive) and -13.1% (active),59% (inactive) and -38.7% (active),92.7% (inactive) and 24.8% (inactive),65.1% (inactive) and 16.6% (inactive),59.8% (inactive) and -94.4% (active),,69.8% (inactive) and -80.3% (active),79.1% (inactive) and -85.7% (active),77.7% (inactive) and -11.9% (active)
O=C(CN1CCN(c2cc3c(cc2F)c(=O)c(C(=O)O)cn3C2CC2)CC1)Nc1ccc(Cl)cc1,83% (inactive) and 92.3% (inactive),57.9% (inactive) and 100% (inactive),79.7% (inactive),83.1% (inactive) and 90.9% (inactive),80.1% (inactive) and 89.1% (inactive),71.1% (inactive) and 83.5% (inactive),63.6% (inactive) and 57.8% (inactive),61.1% (inactive) and 72.4% (inactive),87.1% (inactive) and 84% (inactive),44.2% (inactive) and 102% (inactive)
O=C1NC(=O)C2(CCc3ccccc32)N1 (stereo not drawn),104% (inactive) and 108% (inactive),104% (inactive) and 109% (inactive),96.2% (inactive) and 94.1% (inactive),96.2% (inactive) and 103% (inactive),133% (inactive) and 88.2% (inactive),99.4% (inactive) and 108% (inactive),100% (inactive) and 96.7% (inactive),103% (inactive) and 95.7% (inactive),123% (inactive),109% (inactive) and 99% (inactive)
CCN(CC)CCC(CNc1c2ccc([N+](=O)[O-])cc2nc2cc(OC)c(OC)cc12)c1ccccc1 (stereo not drawn),-29.4% (active) and -71.4% (active),3.73% (active) and -97.3% (active),-95.7% (active) and -97.6% (active),-42.9% (active) and -93.8% (active),-62.6% (active) and -97.1% (active),-81.8% (active) and -100% (active),-78.6% (active) and -100% (active),-62.2% (active) and -100% (active),-84.8% (active),-44.7% (active) and -100% (active)
CN1CCN(C2CCN(C(=O)Nc3cc(Oc4ccc(NC(=O)C5(C(=O)Nc6ccc(F)cc6)CC5)c(F)c4)ccn3)CC2)CC1,-14.8% (active) and 93.5% (inactive),-60.3% (active) and 46.5% (inactive),-77.5% (active) and 77.2% (inactive),3.95% (active) and 115% (inactive),-12.3% (active) and 86.1% (inactive),-98% (active) and 80.1% (inactive),-78% (active) and 70.7% (inactive),-88.3% (active) and 93.1% (inactive),-91.6% (active) and 94.3% (inactive),-86.3% (active) and 98.1% (inactive)
NC(=S)NN=C1CCC(C2CCCCC2)CC1 (stereo not drawn),61.9% (inactive) and 66.1% (inactive),90% (inactive) and 79.7% (inactive),76.4% (inactive) and 92.8% (inactive),96% (inactive) and 102% (inactive),89% (inactive) and 74.1% (inactive),87.3% (inactive) and 87.8% (inactive),79.6% (inactive) and 88.3% (inactive),99.8% (inactive),91.5% (inactive) and 110% (inactive),93.7% (inactive) and 95.1% (inactive)
CCN(CC)CCNc1ccc(C)c2sc3ccccc3c(=O)c12 (tested in a mixture with another compound),14.5% (inactive) and 14.2% (inactive),1.12% (active) and 10.8% (inactive),25.6% (inactive) and 51% (inactive),41.1% (inactive) and 26.3% (inactive),50.4% (inactive) and 35.3% (inactive),-85.6% (active) and -91.5% (active),,-17% (active) and -40.3% (active),-3.67% (active) and -6.09% (active),18.4% (inactive) and 15.1% (inactive)
CC(=O)Nc1cccc2c1CCCC2,92.8% (inactive) and 96.5% (inactive),92.8% (inactive) and 85.6% (inactive),85.4% (inactive) and 101% (inactive),103% (inactive) and 104% (inactive),87.8% (inactive) and 90.2% (inactive),100% (inactive),107% (inactive) and 102% (inactive),97.1% (inactive) and 93.6% (inactive),104% (inactive) and 107% (inactive),
Oc1ccc(/C=C/c2ccccc2)cc1,67.1% (inactive) and 68.2% (inactive),104% (inactive) and 84.8% (inactive),68.7% (inactive) and 83.4% (inactive),84.1% (inactive) and 91.2% (inactive),70% (inactive) and 43.8% (inactive),56.1% (inactive) and 55.7% (inactive),56.3% (inactive) and 53.4% (inactive),55.6% (inactive) and 68.9% (inactive),97.5% (inactive) and 99.8% (inactive),67.7% (inactive) and 53.5% (inactive)
CN1C(=O)C(N=Nc2ccc([N+](=O)[O-])cc2)SC1=S (stereo not drawn),51.7% (inactive) and 50.8% (inactive),64.4% (inactive) and 80.4% (inactive),85.9% (inactive) and 91.5% (inactive),69.4% (inactive) and 81.4% (inactive),55.5% (inactive) and 50.8% (inactive),71.3% (inactive) and 73.7% (inactive),,41.9% (inactive) and 51.5% (inactive),86.6% (inactive) and 95.9% (inactive),62.8% (inactive) and 69.4% (inactive)
Oc1nc(NCCc2ccccc2)sc1/C=C1\C=Nc2ncccc21,33.5% (inactive) and 36.5% (inactive),27.8% (inactive) and 30.6% (inactive),-13.3% (active) and -10.9% (active),12.1% (inactive),19.2% (inactive) and 25.9% (inactive),-0.16% (active) and 14.5% (inactive),,8.25% (active) and 16.3% (inactive),0.815% (active) and 16% (inactive),7.63% (active) and 15.8% (inactive)
CN(C)c1ccc(C(=C2C=CC(=[N+](C)C)C=C2)c2ccccc2Cl)cc1,6.9% (active) and -30.6% (active),-38.3% (active) and -24% (active),-58.6% (active) and -96.1% (active),-96.9% (active) and -95.6% (active),-19.5% (active),-100% (active) and -96.9% (active),-70.6% (active) and -73.3% (active),-57.2% (active) and -97.2% (active),-93.7% (active) and -96.8% (active),-58.3% (active) and -97.7% (active)

# Source: PubChem BioAssay (NCI)
